According to the supplement of paper PMC10849652:
About 8,800 targets were measured; listed, in parts, are those with a hit and a random draw of the rest. About 0.5% of all pairs of compound and target were hits. Unmarked numbers belong to inactive results.

How the values were obtained:
Assay in all cases: log2 fold change, soluble protein after heating vs DMSO (PISA); higher = thermal stabilisation; K562 lysate, 10 uM; active = over 0.2 and 3.5 SD of the protein, either way, in both replicates (recomputed)
lapatinib = compound: CS(=O)(=O)CCNCc1ccc(-c2ccc3ncnc(Nc4ccc(OCc5cccc(F)c5)c(Cl)c4)c3c2)o1 [lapatinib]
Outline: (§1)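 K562 pellets were dounce-homogenised in PBS pH 7.4 with 1 mM MgCl2, and the crude extract at 1 mg/mL protein was treated with 10 μM compound for 30 min. Aliquots were heated for 3 min across 48°C-58°C, pooled, and brought to 0.5% NP-40 at 4°C; soluble protein was the supernatant after 21,000xg for 90 min. Soluble protein was quantified by TMTpro 16plex LC-MS/MS with channel sums equalised, and reported as log2 fold change in thermal stability against DMSO controls, with values from duplicates.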

pictilisib = compound: CS(=O)(=O)N1CCN(Cc2cc3nc(-c4cccc5[nH]ncc45)nc(N4CCOCC4)c3s2)CC1 [pictilisib]
Outline: as §1

crizotinib = compound: C[C@@H](Oc1cc(-c2cnn(C3CCNCC3)c2)cnc1N)c1c(Cl)ccc(F)c1Cl [crizotinib]
Outline: as §1

[1] = compound: C[C@H](C1=CC=C(C=C1)C(=O)NC2=C3C=CNC3=NC=C2)N
Outline: as §1

duvelisib = compound: C[C@H](Nc1ncnc2nc[nH]c12)c1cc2cccc(Cl)c2c(=O)n1-c1ccccc1 [duvelisib]
Outline: as §1

gandotinib = compound: Cc1cc(Nc2cc(CN3CCOCC3)c3nc(C)c(Cc4ccc(Cl)cc4F)n3n2)n[nH]1 [gandotinib]
Outline: as §1

tozasertib = compound: Cc1cc(Nc2cc(N3CCN(C)CC3)nc(Sc3ccc(NC(=O)C4CC4)cc3)n2)n[nH]1 [tozasertib]
Outline: as §1

doramapimod = compound: Cc1ccc(-n2nc(C(C)(C)C)cc2NC(=O)Nc2ccc(OCCN3CCOCC3)c3ccccc23)cc1 [doramapimod]
Outline: as §1

bafetinib = compound: Cc1ccc(NC(=O)c2ccc(CN3CC[C@H](N(C)C)C3)c(C(F)(F)F)c2)cc1Nc1nccc(-c2cncnc2)n1 [bafetinib]
Outline: as §1

[2] = compound: Cc1cccc(CC(=O)N2CCc3c2ccc(-c2cn(C)c4ncnc(N)c24)c3F)n1
Outline: as §1

nilotinib = compound: Cc1cn(-c2cc(NC(=O)c3ccc(C)c(Nc4nccc(-c5cccnc5)n4)c3)cc(C(F)(F)F)c2)cn1 [nilotinib]
Outline: as §1

[3] = compound: Cc1nc(Nc2n[nH]c3c2CN(C(=O)N[C@H](CN(C)C)c2ccccc2)C3(C)C)c2sccc2n1
Outline: as §1

dasatinib = compound: Cc1nc(Nc2ncc(C(=O)Nc3c(C)cccc3Cl)s2)cc(N2CCN(CCO)CC2)n1 [dasatinib]
Outline: as §1

[4] = compound: Cc1ncc(-c2ccnc(Nc3ccc(S(C)(=O)=O)cc3)n2)n1C(C)C
Outline: as §1

[5] = compound: Cn1cc(-c2ccc3c(c2)CCN3C(=O)Cc2cccc(C(F)(F)F)c2)c2c(N)ncnc21
Outline: as §1

quisinostat = compound: Cn1cc(CNCC2CCN(c3ncc(C(=O)NO)cn3)CC2)c2ccccc21 [quisinostat]
Outline: as §1

tipifarnib = compound: Cn1cncc1[C@@](N)(c1ccc(Cl)cc1)c1ccc2c(c1)c(-c1cccc(Cl)c1)cc(=O)n2C [tipifarnib]
Outline: as §1

[6] = compound: NC(=O)Nc1cc(-c2cccc(F)c2)sc1C(=O)N[C@H]1CCCNC1
Outline: as §1

[7] = compound: NC(=O)c1cnc(N[C@@H]2CCCC[C@@H]2N)nc1Nc1cccc(-n2nccn2)c1
Outline: as §1

[8] = compound: NC1(c2ccc(-c3nc4ccn5c(=O)[nH]nc5c4cc3-c3ccccc3)cc2)CCC1
Outline: as §1

UniProt Q86WB0, sequence (Q86WB0 whole entry, looked up): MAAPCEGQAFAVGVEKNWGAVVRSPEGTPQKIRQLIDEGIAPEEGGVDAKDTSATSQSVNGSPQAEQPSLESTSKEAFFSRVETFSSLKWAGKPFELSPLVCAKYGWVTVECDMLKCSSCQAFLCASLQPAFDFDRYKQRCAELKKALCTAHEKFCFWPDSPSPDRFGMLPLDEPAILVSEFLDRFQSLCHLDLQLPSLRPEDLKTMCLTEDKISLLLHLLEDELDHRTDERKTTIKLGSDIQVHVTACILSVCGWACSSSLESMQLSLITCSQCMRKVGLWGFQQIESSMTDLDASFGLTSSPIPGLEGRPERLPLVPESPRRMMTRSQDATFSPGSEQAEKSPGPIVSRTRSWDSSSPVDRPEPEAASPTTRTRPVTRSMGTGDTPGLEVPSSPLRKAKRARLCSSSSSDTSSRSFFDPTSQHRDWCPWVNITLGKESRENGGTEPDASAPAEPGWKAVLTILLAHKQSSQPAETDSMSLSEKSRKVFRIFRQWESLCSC
UniProt Q7Z3J2, sequence (Q7Z3J2 whole entry, looked up): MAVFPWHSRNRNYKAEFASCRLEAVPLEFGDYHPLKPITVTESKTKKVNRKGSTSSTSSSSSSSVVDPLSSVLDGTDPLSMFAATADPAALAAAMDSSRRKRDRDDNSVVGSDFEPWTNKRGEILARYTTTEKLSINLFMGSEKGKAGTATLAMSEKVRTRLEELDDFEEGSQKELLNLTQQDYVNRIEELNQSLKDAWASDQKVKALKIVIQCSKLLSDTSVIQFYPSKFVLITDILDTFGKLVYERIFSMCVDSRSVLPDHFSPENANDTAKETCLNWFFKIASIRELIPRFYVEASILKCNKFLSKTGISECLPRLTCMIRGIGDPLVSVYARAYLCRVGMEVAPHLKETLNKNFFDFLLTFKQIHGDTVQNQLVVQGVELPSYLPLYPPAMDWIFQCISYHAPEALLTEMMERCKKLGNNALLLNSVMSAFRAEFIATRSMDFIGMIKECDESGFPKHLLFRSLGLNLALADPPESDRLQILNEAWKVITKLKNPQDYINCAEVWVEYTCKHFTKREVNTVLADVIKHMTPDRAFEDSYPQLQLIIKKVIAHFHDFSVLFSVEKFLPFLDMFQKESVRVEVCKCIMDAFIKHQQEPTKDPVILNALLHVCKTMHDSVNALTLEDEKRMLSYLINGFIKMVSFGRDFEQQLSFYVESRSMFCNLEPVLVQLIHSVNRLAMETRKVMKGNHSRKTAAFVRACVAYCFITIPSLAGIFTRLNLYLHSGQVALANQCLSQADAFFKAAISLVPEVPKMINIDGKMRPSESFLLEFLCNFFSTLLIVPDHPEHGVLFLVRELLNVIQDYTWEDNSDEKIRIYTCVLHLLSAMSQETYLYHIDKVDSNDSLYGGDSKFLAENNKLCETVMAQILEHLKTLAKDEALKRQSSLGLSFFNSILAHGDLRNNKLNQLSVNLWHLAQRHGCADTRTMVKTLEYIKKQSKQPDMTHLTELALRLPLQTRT
UniProt Q8IX07, sequence (Q8IX07 whole entry, looked up): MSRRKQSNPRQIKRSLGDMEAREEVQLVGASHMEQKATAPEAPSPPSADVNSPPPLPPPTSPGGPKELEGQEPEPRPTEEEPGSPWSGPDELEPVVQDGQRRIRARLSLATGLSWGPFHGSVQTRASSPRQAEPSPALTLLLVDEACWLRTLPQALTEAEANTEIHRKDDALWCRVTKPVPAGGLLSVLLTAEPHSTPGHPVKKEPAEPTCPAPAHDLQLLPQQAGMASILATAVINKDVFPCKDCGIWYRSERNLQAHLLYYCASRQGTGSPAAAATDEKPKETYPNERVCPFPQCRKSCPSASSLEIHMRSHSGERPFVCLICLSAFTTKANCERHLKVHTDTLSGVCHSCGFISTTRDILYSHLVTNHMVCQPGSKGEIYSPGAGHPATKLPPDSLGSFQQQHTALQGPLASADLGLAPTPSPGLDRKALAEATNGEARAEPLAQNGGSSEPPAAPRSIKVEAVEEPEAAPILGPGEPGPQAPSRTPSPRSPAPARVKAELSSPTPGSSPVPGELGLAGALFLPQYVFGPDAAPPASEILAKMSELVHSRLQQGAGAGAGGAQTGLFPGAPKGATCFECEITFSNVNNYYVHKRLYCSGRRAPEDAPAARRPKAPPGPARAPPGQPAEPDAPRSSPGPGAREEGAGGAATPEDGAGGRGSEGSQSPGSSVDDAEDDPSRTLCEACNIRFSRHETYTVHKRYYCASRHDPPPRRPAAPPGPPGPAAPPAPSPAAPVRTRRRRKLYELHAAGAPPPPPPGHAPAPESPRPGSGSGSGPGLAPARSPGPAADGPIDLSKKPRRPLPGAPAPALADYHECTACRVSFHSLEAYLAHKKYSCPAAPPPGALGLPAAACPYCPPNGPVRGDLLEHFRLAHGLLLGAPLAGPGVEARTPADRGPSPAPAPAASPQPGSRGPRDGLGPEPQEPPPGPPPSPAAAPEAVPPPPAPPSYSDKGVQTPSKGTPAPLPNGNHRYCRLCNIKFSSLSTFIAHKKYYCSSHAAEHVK
UniProt Q9UBW7, sequence (Q9UBW7 whole entry, looked up): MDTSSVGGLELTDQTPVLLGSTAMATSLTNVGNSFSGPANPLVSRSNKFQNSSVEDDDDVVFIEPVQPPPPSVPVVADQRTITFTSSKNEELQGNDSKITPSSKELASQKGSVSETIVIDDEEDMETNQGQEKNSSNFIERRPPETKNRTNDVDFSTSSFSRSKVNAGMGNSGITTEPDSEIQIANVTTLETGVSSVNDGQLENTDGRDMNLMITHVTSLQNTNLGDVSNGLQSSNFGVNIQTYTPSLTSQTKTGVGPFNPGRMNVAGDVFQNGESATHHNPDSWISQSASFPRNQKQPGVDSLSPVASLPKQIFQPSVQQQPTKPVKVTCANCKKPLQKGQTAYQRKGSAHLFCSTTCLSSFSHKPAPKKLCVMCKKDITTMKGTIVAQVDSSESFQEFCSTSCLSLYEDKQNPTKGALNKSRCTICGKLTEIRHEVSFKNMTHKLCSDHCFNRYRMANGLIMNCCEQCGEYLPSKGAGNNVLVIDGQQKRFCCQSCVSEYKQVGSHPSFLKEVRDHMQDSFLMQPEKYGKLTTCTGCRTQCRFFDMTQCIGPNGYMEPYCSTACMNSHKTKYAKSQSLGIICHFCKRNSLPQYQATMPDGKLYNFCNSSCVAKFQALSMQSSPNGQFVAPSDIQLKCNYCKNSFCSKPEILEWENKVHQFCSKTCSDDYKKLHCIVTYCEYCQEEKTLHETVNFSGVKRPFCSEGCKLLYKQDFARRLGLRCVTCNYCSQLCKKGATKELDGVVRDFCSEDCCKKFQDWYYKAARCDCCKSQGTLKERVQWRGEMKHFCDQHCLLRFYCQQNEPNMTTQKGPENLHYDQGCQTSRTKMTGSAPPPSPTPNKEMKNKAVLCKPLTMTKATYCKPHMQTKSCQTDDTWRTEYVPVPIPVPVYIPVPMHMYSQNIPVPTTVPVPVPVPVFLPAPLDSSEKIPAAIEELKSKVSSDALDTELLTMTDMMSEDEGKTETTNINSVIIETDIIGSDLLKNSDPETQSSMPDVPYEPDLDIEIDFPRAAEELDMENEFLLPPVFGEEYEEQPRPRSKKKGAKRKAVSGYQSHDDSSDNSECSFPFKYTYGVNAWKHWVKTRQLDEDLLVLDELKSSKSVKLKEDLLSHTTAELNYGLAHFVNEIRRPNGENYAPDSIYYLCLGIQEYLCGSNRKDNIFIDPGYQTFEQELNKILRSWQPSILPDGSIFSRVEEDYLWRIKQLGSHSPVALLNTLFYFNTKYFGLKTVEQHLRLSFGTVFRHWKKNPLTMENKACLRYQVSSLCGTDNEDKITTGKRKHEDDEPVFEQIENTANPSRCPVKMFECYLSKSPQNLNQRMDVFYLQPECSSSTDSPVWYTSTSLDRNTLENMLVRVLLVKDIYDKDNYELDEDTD
UniProt Q96JC1, sequence (Q96JC1 whole entry, looked up): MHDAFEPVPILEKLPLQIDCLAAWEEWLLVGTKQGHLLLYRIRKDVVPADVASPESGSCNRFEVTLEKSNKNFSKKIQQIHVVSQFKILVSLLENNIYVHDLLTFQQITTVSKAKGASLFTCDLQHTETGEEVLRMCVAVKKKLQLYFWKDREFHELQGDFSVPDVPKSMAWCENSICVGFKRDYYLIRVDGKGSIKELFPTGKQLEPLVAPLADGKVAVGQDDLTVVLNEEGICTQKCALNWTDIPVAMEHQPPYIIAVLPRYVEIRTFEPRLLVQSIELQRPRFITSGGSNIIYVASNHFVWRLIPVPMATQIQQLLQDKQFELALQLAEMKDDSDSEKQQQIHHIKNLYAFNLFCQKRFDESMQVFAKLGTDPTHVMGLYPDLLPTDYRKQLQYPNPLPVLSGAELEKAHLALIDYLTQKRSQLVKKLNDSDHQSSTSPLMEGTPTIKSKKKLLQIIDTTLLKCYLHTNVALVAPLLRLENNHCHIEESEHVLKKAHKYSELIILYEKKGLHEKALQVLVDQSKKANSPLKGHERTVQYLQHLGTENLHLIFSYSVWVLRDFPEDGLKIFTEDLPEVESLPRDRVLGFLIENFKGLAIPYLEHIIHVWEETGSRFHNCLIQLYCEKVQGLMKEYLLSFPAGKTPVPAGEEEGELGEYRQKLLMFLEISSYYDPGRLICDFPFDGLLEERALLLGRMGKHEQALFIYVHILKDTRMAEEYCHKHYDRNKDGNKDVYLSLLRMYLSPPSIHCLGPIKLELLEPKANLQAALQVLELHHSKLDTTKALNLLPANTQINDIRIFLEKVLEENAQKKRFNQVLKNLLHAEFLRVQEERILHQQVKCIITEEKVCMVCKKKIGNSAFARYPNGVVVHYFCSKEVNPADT
UniProt Q86U90, sequence (Q86U90 whole entry, looked up): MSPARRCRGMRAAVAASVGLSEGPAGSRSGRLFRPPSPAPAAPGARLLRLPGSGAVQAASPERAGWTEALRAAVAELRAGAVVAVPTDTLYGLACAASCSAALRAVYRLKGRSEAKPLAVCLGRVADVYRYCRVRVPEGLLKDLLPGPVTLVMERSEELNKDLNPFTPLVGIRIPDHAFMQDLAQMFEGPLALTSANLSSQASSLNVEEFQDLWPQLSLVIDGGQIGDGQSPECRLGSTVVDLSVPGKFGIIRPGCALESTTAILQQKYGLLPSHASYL

Target | log2 fold change (lapatinib) | log2 fold change (pictilisib) | log2 fold change (crizotinib) | log2 fold change [1] | log2 fold change (duvelisib) | log2 fold change (gandotinib) | log2 fold change (tozasertib) | log2 fold change (doramapimod) | log2 fold change (bafetinib) | log2 fold change [2] | log2 fold change (nilotinib) | log2 fold change [3] | log2 fold change (dasatinib) | log2 fold change [4] | log2 fold change [5] | log2 fold change (quisinostat) | log2 fold change (tipifarnib) | log2 fold change [6] | log2 fold change [7] | log2 fold change [8]
ZNF217 (UniProt O75362) | -0.02 | 0.059 | -0.025 | -0.045 | -0.011 | -0.009 | 0.044 | 0.004 | 0.037 | 0.052 | 0.06 | 0.026 | 0.001 | 0.054 | -0.057 | -0.179 | -0.086 | 0.014 | 0.021 | -0.075
VPS35L (UniProt Q7Z3J2) | -0.016 | -0.003 | -0.028 | -0.025 | 0.02 | -0.029 | 0.026 | 0.02 | -0.052 | 0.065 | -0.019 | -0.006 | -0.088 | 0.022 | 0.008 | -0.046 | 0.03 | 0.043 | 0.001 | -0.044
ZMYM2 (UniProt Q9UBW7) | 0.028 | -0.147 | -0.079 | 0.098 | 0.028 | -0.329 | 0.046 | 0.041 | -0.024 | -0.084 | -0.04 | 0.001 | -0.023 | -0.007 | 0.035 | -0.082 | 0.08 | 0.056 | 0.099 | -0.033
WDR20 isoform 7 (UniProt Q8TBZ3) | 0.015 | -0.006 | -0.069 | -0.416 (active) | 0.043 | -0.009 | 0 | -0.022 | 0.07 | 0.081 | -0.001 | 0.029 | 0.055 | -0.229 | 0.038 | 0.027 | -0.174 | 0.009 | -0.026 | -0.042
ZC3HC1 (UniProt Q86WB0) | 0.042 | 0.001 | 0.023 | 0.222 (active) | 0.013 | -0.082 | -0.036 | 0.025 | -0.019 | -0.094 | -0.013 | -0.005 | 0.029 | 0.007 | -0.009 | -0.033 | -0.03 | 0.025 | 0.017 | 0.024
WDR6 (UniProt Q9NNW5) | -0.023 | -0.03 | -0.049 | -0.05 | -0.005 | -0.007 | -0.013 | -0.007 | -0.022 | 0.024 | -0.017 | 0.002 | -0.018 | -0.003 | 0.026 | -0.075 | 0.036 | 0.033 | 0.006 | -0.032
VPS41 (UniProt P49754) | -0.018 | -0.046 | -0.011 | 0.079 | -0.021 | -0.093 | 0.047 | 0.023 | -0.021 | -0.05 | 0.034 | 0.014 | -0.038 | 0.001 | 0.057 | -0.048 | -0.029 | 0.029 | 0.001 | -0.009
WDR3 (UniProt Q9UNX4) | -0.012 | -0.113 | -0.003 | -0.054 | 0.008 | -0.022 | 0.003 | 0.01 | -0.083 | 0.14 | 0.055 | 0.001 | -0.069 | -0.016 | 0.027 | 0.044 | -0.003 | 0.021 | 0.023 | 0.009
VPS39 (UniProt Q96JC1) | -0.018 | -0.018 | -0.066 | 0.603 (active) | 0.015 | -0.169 | 0.021 | 0.015 | -0.045 | -0.229 | 0.03 | -0.008 | -0.044 | 0.024 | -0.003 | -0.046 | 0.002 | 0.005 | -0.008 | -0.003
WIPI1 (UniProt Q5MNZ9) | -0.021 | -0.003 | 0.058 | -0.013 | -0.014 | 0.017 | 0.039 | -0.013 | -0.038 | -0.038 | 0.011 | -0.198 | 0.06 | 0.314 (active) | -0.028 | 0.013 | 0.003 | -0.011 | 0.009 | 0.011
ZFPM1 (UniProt Q8IX07) | -0.003 | -0.008 | -0.135 | 0.009 | 0.001 | -0.079 | -0.118 | 0.023 | -0.077 | -0.018 | 0.036 | -0.075 | -0.087 | 0.042 | 0.095 | -0.189 | 0.044 | 0.034 | -0.082 | -0.018
USP48 isoform 8 (UniProt Q86UV5) | -0.01 | -0.001 | -0.022 | -0.006 | -0.001 | -0.044 | 0.008 | 0.024 | -0.027 | 0.034 | 0.018 | 0.008 | 0.001 | 0 | 0.015 | -0.04 | -0.011 | 0.008 | -0.001 | -0.024
XAB2 (UniProt Q9HCS7) | -0.02 | -0.051 | -0.096 | 0.025 | 0.038 | -0.055 | -0.073 | 0.01 | 0.065 | 0.028 | 0.032 | -0.002 | -0.051 | 0.048 | 0.017 | 0.106 | -0.046 | 0.046 | -0.025 | -0.01
XPNPEP1 isoform 3 (UniProt Q9NQW7) | -0.017 | -0.02 | -0.008 | 0.001 | 0.049 | 0.002 | -0.024 | -0.003 | -0.021 | 0.018 | 0.022 | 0.016 | -0.049 | -0.004 | 0.014 | 0.024 | 0.011 | 0.007 | -0.005 | -0.023
YRDC (UniProt Q86U90) | -0.028 | -0.038 | -0.047 | -0.039 | 0.018 | 0.055 | 0.027 | 0.035 | 0.022 | 0.01 | 0 | 0.021 | 0.022 | 0.018 | -0.019 | -0.019 | 0.008 | -0.004 | 0.01 | -0.003
ZZEF1 (UniProt O43149) | -0.023 | -0.024 | -0.092 | -0.113 | 0.028 | 0.038 | -0.011 | 0.029 | -0.083 | 0.123 | -0.022 | 0 | -0.018 | 0.015 | -0.006 | -0.07 | 0.007 | 0.008 | 0.021 | -0.03
